Inconclusive results are not listed. Calls of active or inactive are those of the source. How the source made its calls, unless noted: active means hit-call score of the fitted dose curve at least 0.9, where 1 is the maximum; inconclusive means response in the unintended direction; inactive means score below 0.9.
Assays:
[1] = ATG_TCF_b_cat_CIS: Attagene CIS-FACTORIAL HepG2 Assay for human T-Cell-Factor with beta-catenin (TCF/b-cat) (AID 2282965; active means hit-call score of the fitted dose curve at least 0.9, where 1 is the maximum; inactive means score below 0.9); conditions: HepG2 TCF/beta-catenin cis-reporter transcription, actives raise or lower the signal
Summary of the method: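 Cells of the HepG2 line carry transiently transfected reporter units whose promoters respond to endogenous factors. Twenty-four hours post-dosing, reporter mRNA induction is measured by fluorescent RT-PCR and capillary electrophoresis, with DMSO as baseline.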

[2] = ATG_TAL_CIS: Attagene CIS-FACTORIAL HepG2 Assay for human TAL Basal Promoter (AID 2282966; active means hit-call score of the fitted dose curve at least 0.9, where 1 is the maximum; inactive means score below 0.9;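 further: background control endpoint measuring basal TAL promoter reporter mRNA not a specific factor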); conditions: HepG2 Attagene cis-factorial TAL promoter reporter; actives raise or lower the signal
Summary of the method: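 HepG2, transient MRTU transfection, 24 h compound exposure; RNA → oligo(dT) RT → PCR → 6-FAM primer extension → HpaI digest → CE fluorescence. Bidirectional curve fit vs DMSO. Background-control readout.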

[3] = ATG_TGFb_CIS: Attagene CIS-FACTORIAL HepG2 Assay for human Transforming Growth Factor (TGF) (AID 2282967; active means hit-call score of the fitted dose curve at least 0.9, where 1 is the maximum; inactive means score below 0.9); conditions: HepG2 Attagene CIS TGFb reporter, mRNA transcription; actives raise or lower the signal
Summary of the method: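 Multiplexed cis-reporter HepG2 system, 24 h treatment; mRNA induction read by fluorescence after RT-PCR and CE; DMSO negative control, bidirectional curve fitting.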

[4] = ATG_VDRE_CIS: Attagene CIS-FACTORIAL HepG2 Assay for human Vitamin D Receptor Element (VDRE) (AID 2282968; active means hit-call score of the fitted dose curve at least 0.9, where 1 is the maximum; inactive means score below 0.9); conditions: HepG2 VDRE cis-reporter transcription, actives raise or lower the signal
Summary of the method: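 Transient MRTU transfection of HepG2, 24 h compound exposure. Readout: reporter transcripts via RT-PCR and capillary electrophoresis, fluorescence. Bidirectional fit vs DMSO.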

[5] = target: X-box-binding protein 1 (Homo sapiens) (UniProt P17861); assay: ATG_Xbp1_CIS: Attagene CIS-FACTORIAL HepG2 Assay for human X-box Binding Protein 1 (XBP1) (AID 2282972; active means hit-call score of the fitted dose curve at least 0.9, where 1 is the maximum; inactive means score below 0.9); conditions: HepG2 XBP1 cis-element reporter, Attagene multiplex; actives raise or lower the signal
Summary of the method: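 Human hepatoma HepG2, cis-element reporter system, 24 h treatment; mRNA quantified by RT-PCR/CE fluorescence; fit relative to DMSO.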

[6] = target: Oxysterols receptor LXR-beta (Homo sapiens) (UniProt P55055); assay: ATG_LXRb_TRANS: Attagene TRANS-FACTORIAL HepG2 Assay for human Liver X Receptor beta (LXRb) (AID 2282981); conditions: HepG2 Attagene TRANS GAL4-LXRb reporter, mRNA
Summary of the method: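 Readout: fluorescent reporter mRNA fragments resolved by capillary electrophoresis after RT-PCR. System: transiently transfected human HepG2, exogenous LXRb-Gal4 chimera driving GAL4-UAS reporter, 24 h dosing. Activity fitted upward against DMSO baseline.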

[7] = ATG_M_06_TRANS: Attagene TRANS-FACTORIAL HepG2 Assay for M06 Transcription Factor (Internal Marker) (AID 2282983); conditions: HepG2 Attagene TRANS M06 internal marker reporter
Summary of the method: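 Read-out: fluorescent reporter cDNA fragments resolved by capillary electrophoresis after RT-PCR and HpaI cut. Source cells were HepG2 carrying transfected multi-reporter GAL4 constructs, dosed 24 h. Increase over DMSO control analysed.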

[8] = target: Nuclear receptor subfamily 4 group A member 2 (Homo sapiens) (UniProt P43354); assay: ATG_NURR1_TRANS: Attagene TRANS-FACTORIAL HepG2 Assay for human Nuclear Receptor Related Protein 1 (NURR1) (AID 2282985); conditions: HepG2 Attagene TRANS reporter, mRNA readout
Summary of the method: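 Read-out: reporter mRNA induction by RT-PCR plus capillary electrophoresis with fluorescence detection, after 24 h dosing of transfected HepG2 cells. Exogenous NR-Gal4 chimera activity drives GAL4-UAS reporter; activity fitted upward versus DMSO.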

[9] = target: Transcriptional activator Myb (Homo sapiens) (UniProt P10242); assay: ATG_Myb_CIS: Attagene CIS-FACTORIAL HepG2 Assay for human Myeloblastosis (Myb) Proto-Oncogene Transcription Factor (AID 2282986; active means hit-call score of the fitted dose curve at least 0.9, where 1 is the maximum; inactive means score below 0.9); conditions: HepG2 Attagene CIS-FACTORIAL Myb reporter transcription; actives raise or lower the signal
Summary of the method: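 Endogenous transcription factor activity at a Myb-responsive cis element is reported in human liver HepG2 cells after 24 h chemical treatment. Reporter mRNA is detected by RT-PCR and capillary electrophoresis fluorescence, with DMSO as baseline.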

[10] = ATG_GAL4_TRANS: Attagene TRANS-FACTORIAL HepG2 Assay for GAL4 (Internal Marker) (AID 2282976); conditions: HepG2 Attagene TRANS GAL4 internal marker reporter
Summary of the method: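 RT-PCR/capillary electrophoresis readout of reporter mRNA. HepG2, transient MRTU transfection (GAL4-UAS reporters), 24 h compound exposure. Background-control endpoint, positive direction vs DMSO baseline.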

[11] = target: Oxysterols receptor LXR-alpha (Homo sapiens) (UniProt Q13133); assay: ATG_LXRa_TRANS: Attagene TRANS-FACTORIAL HepG2 Assay for human Liver X Receptor alpha (LXRa) (AID 2282980); conditions: HepG2 Attagene TRANS reporter, LXRa transactivation
Summary of the method: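 Read-out: reporter transcript levels by RT-PCR plus capillary electrophoresis, fluorescence intensity. Transiently transfected HepG2, exogenous NR-GAL4 chimera, GAL4-UAS reporters; 24 h compound exposure. Activity = increase over DMSO negative control.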

[12] = target: Hepatocyte nuclear factor 4-alpha (Homo sapiens) (UniProt P41235); assay: ATG_HNF4a_TRANS: Attagene TRANS-FACTORIAL HepG2 Assay for human Hepatocyte Nuclear Factor 4 alpha (HNF4a) (AID 2282982); conditions: HepG2 HNF4a transactivation reporter, mRNA readout
Summary of the method: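 Transient MRTU transfection of HepG2, 24 h dosing. Readout: reporter mRNA via RT-PCR + capillary electrophoresis, fluorescence; activity fit upward relative to DMSO control.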

[13] = target: Steroid hormone receptor ERR1 (Homo sapiens) (UniProt P11474); assay: ATG_ERRa_TRANS: Attagene TRANS-FACTORIAL HepG2 Assay for human Estrogen-Related Receptor alpha (ERRa) (AID 2282971); conditions: HepG2 Attagene TRANS reporter, ERRa transactivation
Summary of the method: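 Transfected HepG2, 24 h dosing, ERRa-Gal4 chimera driving GAL4-UAS reporter. Readout: reporter mRNA via RT-PCR plus capillary electrophoresis (fluorescence). Positive direction vs DMSO control.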

[14] = target: Estrogen-related receptor gamma (Homo sapiens) (UniProt P62508); assay: ATG_ERRg_TRANS: Attagene TRANS-FACTORIAL HepG2 Assay for human Estrogen-Related Receptor gamma (ERRg) (AID 2282977); conditions: HepG2 Attagene TRANS reporter, ERRg transactivation;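 further: hits increase reporter signal over DMSO so potencies reflect activators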
Summary of the method: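 Readout: fluorescent reporter-mRNA fragments resolved by capillary electrophoresis after RT-PCR and HpaI cut. Cells: transiently transfected HepG2 carrying GAL4-UAS reporters driven by exogenous NR-Gal4 chimeras, dosed 24 h. Activity fitted upward relative to DMSO baseline.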

[15] = ATG_M_19_TRANS: Attagene TRANS-FACTORIAL HepG2 Assay for M19 Transcription Factor (Internal Marker) (AID 2282974); conditions: HepG2 Attagene TRANS-FACTORIAL M19 internal marker reporter
Summary of the method: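 After transfection of HepG2 with GAL4-UAS-driven reporter constructs, cells are dosed for 24 h. Total RNA is reverse-transcribed, reporter sequences PCR-amplified and labelled, then HpaI-digested and sized by capillary electrophoresis.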

[16] = target: Glucocorticoid receptor (Homo sapiens) (UniProt P04150); assay: ATG_GR_TRANS: Attagene TRANS-FACTORIAL HepG2 Assay for human Glucocorticoid Receptor (GR) (AID 2282978); conditions: HepG2 Attagene TRANS GR reporter, mRNA transcription;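 further: activators score as hits since higher reporter transcript over DMSO is fitted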
Summary of the method: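 Multiplexed TRANS reporter system, HepG2; 24 h exposure; RNA → oligo(dT) RT → reporter-specific PCR → 6-FAM primer extension → HpaI cut → CE fluorescence. Gain-of-signal vs DMSO.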

[17] = target: Nuclear receptor subfamily 1 group I member 3 (Homo sapiens) (UniProt Q14994); assay: ATG_CAR_TRANS: Attagene TRANS-FACTORIAL HepG2 Assay for human Constitutive Androstane Receptor (CAR) (AID 2282969); conditions: HepG2 Attagene TRANS-FACTORIAL CAR reporter;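 further: activators raise reporter mRNA above DMSO so AC50 marks induction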
Summary of the method: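 Transiently transfected HepG2, multiplex TRANS reporters (CAR-Gal4 chimera driving GAL4-UAS reporter). 24 h dosing. Readout: reporter transcript by RT-PCR + capillary electrophoresis, fluorescence intensity; positive direction vs DMSO.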

[18] = target: Estrogen receptor (Homo sapiens) (UniProt P03372); assay: ATG_ERa_TRANS: Attagene TRANS-FACTORIAL HepG2 Assay for human Estrogen Receptor alpha (ERa) (AID 2282970); conditions: HepG2 Attagene TRANS ERa GAL4 reporter, mRNA
Summary of the method: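 Reporter mRNA induction after 24 hours, detected by fluorescent RT-PCR and capillary electrophoresis, gives the read-out. Cells are HepG2 transiently transfected with GAL4-UAS reporter transcription units responding to chimeric NR-Gal4. Activity is taken as gain of signal over DMSO baseline.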

[19] = ATG_M_32_TRANS: Attagene TRANS-FACTORIAL HepG2 Assay for M32 Transcription Factor (Internal Marker) (AID 2282984); conditions: HepG2 Attagene TRANS M32 internal marker reporter;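 further: transcript level of a background control reporter unit measured by RT-PCR and capillary electrophoresis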
Summary of the method: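 Read-out: fluorescent reporter cDNA fragments resolved by capillary electrophoresis after RT-PCR of total RNA. Transfected HepG2 cells were exposed to chemical for 24 h. Activity scored in the positive direction relative to DMSO.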

Chain of Nuclear receptor subfamily 4 group A member 2 (Homo sapiens) (P43354 whole entry, looked up, the tested form may be a part): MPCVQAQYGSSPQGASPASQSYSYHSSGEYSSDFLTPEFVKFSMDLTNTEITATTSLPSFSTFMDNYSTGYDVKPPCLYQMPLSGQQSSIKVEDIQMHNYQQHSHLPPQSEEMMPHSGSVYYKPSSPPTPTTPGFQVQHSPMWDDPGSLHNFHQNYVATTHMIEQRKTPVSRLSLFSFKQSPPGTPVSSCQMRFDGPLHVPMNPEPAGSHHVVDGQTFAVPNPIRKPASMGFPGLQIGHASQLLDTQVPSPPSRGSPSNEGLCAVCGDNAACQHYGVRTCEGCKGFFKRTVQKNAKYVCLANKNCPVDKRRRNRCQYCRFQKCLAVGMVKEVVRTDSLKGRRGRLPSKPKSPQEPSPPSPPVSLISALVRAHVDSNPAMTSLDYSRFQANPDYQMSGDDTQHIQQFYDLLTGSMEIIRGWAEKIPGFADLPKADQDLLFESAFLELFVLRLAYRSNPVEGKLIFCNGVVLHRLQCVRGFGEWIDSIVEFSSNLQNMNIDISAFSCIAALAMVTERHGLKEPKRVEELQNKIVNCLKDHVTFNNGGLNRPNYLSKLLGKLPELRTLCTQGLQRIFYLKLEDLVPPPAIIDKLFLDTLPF
Chain of Estrogen receptor (Homo sapiens) (P03372 whole entry, looked up, the tested form may be a part): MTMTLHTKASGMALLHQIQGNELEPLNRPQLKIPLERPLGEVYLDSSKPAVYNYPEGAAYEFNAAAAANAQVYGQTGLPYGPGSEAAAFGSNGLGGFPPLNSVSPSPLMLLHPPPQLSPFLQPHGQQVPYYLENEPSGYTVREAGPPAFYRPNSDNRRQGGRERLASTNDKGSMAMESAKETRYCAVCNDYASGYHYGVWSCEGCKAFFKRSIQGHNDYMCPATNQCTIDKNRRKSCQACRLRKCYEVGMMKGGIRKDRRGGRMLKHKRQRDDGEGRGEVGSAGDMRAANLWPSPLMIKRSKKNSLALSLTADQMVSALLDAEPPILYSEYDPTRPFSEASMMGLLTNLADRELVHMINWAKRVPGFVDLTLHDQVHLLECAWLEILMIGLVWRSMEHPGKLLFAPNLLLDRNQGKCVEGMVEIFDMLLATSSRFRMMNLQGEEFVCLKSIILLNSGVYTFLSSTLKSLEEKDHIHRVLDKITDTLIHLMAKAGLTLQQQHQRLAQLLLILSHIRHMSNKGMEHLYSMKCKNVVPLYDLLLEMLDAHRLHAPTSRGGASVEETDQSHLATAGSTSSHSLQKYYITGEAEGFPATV
Chain of Oxysterols receptor LXR-alpha (Homo sapiens) (Q13133 whole entry, looked up, the tested form may be a part): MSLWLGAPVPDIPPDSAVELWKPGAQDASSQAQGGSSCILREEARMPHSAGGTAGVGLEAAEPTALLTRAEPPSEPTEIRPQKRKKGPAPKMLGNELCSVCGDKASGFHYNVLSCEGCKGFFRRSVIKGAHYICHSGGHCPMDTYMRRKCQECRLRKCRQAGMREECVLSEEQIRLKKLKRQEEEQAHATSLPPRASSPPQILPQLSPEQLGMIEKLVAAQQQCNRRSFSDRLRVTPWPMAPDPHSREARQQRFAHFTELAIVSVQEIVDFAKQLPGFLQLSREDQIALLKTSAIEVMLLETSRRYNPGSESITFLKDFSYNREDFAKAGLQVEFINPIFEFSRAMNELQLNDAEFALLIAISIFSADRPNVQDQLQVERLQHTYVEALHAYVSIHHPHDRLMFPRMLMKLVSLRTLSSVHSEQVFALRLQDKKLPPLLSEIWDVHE
Chain of Oxysterols receptor LXR-beta (Homo sapiens) (P55055 whole entry, looked up, the tested form may be a part): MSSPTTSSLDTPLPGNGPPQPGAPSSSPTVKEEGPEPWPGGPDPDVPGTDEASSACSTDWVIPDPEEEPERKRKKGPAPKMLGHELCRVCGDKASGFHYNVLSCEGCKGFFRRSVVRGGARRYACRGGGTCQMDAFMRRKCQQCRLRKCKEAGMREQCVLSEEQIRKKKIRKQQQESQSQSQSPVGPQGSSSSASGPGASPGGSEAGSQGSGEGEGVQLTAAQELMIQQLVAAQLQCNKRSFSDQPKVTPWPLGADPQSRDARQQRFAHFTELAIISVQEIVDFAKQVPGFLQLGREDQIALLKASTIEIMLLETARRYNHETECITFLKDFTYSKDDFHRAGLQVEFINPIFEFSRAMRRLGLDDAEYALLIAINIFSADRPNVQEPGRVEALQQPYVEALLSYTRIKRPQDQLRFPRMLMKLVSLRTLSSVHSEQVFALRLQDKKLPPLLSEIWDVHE
Chain of X-box-binding protein 1 (Homo sapiens) (P17861 whole entry, looked up): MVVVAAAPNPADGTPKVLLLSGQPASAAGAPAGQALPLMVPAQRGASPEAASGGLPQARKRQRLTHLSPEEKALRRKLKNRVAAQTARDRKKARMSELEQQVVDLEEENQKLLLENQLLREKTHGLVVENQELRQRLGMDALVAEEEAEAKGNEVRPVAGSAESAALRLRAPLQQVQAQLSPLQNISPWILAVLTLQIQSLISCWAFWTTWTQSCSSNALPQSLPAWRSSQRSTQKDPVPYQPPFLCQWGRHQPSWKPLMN
Chain of Glucocorticoid receptor (Homo sapiens) (P04150 whole entry, looked up): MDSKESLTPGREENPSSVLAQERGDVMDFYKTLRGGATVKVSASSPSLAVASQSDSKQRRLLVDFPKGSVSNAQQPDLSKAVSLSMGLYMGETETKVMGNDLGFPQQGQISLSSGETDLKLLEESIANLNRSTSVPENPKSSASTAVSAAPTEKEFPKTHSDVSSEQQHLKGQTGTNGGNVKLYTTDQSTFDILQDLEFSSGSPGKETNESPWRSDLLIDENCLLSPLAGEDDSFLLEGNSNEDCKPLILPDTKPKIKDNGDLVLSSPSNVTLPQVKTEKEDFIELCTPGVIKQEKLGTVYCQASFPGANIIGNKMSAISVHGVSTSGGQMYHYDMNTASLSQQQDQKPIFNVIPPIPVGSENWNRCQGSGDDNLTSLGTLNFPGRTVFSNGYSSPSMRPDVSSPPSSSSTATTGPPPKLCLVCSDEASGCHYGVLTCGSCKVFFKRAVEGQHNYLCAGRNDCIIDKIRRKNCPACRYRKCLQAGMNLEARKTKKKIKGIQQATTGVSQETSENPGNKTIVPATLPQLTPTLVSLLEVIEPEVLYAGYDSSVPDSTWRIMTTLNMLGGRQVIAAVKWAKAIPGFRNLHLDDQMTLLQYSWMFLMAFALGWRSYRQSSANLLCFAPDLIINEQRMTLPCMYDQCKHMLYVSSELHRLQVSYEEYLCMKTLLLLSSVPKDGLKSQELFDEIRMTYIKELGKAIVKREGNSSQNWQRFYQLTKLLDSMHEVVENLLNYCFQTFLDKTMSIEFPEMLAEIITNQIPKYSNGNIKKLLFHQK
Chain of Hepatocyte nuclear factor 4-alpha (Homo sapiens) (P41235 whole entry, looked up): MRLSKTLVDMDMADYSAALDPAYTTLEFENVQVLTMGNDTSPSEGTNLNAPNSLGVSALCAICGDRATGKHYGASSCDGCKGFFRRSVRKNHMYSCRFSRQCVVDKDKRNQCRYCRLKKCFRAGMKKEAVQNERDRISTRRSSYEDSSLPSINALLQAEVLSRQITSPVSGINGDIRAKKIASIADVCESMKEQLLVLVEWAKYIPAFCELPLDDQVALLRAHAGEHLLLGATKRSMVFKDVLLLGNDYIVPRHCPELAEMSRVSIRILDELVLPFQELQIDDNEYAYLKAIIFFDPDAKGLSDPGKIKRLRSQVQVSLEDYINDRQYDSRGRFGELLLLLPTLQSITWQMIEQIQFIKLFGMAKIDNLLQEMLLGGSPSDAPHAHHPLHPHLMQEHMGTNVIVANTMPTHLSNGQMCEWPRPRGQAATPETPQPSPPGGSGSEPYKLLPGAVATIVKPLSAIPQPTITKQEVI
Chain of Transcriptional activator Myb (Homo sapiens) (P10242 whole entry, looked up): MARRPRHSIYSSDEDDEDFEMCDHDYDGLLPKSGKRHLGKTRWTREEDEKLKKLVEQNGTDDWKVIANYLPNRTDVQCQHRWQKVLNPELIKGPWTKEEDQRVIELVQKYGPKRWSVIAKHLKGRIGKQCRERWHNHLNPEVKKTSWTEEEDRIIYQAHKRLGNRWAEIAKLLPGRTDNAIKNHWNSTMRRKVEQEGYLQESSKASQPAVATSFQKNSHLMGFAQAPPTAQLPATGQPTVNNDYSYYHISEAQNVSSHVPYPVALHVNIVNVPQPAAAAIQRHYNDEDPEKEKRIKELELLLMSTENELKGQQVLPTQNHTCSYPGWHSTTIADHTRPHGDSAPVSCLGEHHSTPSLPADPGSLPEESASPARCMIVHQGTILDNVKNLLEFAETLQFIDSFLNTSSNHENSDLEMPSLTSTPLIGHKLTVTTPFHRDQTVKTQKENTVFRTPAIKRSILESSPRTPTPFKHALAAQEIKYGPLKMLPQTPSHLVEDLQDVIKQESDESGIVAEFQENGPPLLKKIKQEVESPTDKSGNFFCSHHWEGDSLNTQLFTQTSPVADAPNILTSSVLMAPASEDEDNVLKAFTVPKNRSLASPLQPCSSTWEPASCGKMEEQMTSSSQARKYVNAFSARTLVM
Chain of Steroid hormone receptor ERR1 (Homo sapiens) (P11474 whole entry, looked up, the tested form may be a part): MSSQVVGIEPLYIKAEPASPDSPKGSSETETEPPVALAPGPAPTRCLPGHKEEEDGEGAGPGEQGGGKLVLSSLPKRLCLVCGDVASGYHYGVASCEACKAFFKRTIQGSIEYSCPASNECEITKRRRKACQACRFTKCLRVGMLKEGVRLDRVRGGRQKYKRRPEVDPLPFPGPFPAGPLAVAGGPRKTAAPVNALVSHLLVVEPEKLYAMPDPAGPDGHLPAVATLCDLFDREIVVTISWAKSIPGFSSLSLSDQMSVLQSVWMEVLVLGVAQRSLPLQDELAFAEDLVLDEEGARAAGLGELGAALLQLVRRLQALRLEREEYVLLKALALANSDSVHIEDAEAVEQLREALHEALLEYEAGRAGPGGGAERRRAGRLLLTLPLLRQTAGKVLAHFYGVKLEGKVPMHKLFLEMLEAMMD

With CCCCCC1C(=O)CCC1CC(=O)OC (stereo not drawn) the outcome [1] was “inactive”, the outcome [2] was “inactive” and the outcome [3] was “inactive”. For the same compound, the outcome [4] was “inactive”, the outcome [5] was “inactive” and the outcome [6] was “inactive”. The outcome [7] was “inactive”, the outcome [8] was “inactive” and the outcome [9] was “inactive”.
For CC1=CCC(=C(C)C)CC1, the outcome [1] was “inactive”, the outcome [2] was “inactive” and the outcome [3] was “inactive”. For the same compound, the outcome [5] was “inactive”, the outcome [10] was “inactive” and the outcome [11] was “inactive”. For the same compound, the outcome [6] was “inactive”, the outcome [12] was “inactive” and the outcome [8] was “inactive”. For the same compound, the outcome [9] was “inactive”.
With Cc1cc(O)c2c(c1)C(=O)c1cc(O)cc(O)c1C2=O the outcome [1] was “inactive”, the outcome [2] was “inactive” and the outcome [3] was “inactive”. For the same compound, the outcome [13] was “inactive”, the AC50 [5] was 9.89 µM (active) and the outcome [14] was “inactive”. The outcome [11] was “inactive”, the outcome [6] was “inactive” and the outcome [12] was “inactive”. The outcome [7] was “inactive”, the outcome [8] was “inactive” and the outcome [9] was “inactive”.
In the case of CC(=O)N(C)C, the outcome [1] is reported as “inactive”, the outcome [2] is reported as “inactive” and the outcome [3] is reported as “inactive”. The outcome [13] was “inactive”, the outcome [5] was “inactive” and the outcome [15] was “inactive”. For the same compound, the outcome [10] was “inactive”, the outcome [14] was “inactive” and the outcome [16] was “inactive”. The outcome [9] was “inactive”.
With CCC(C)(C)C1CCC(OC)CC1 (stereo not drawn) the outcome [1] was “inactive”, the outcome [2] was “inactive” and the outcome [4] was “inactive”. The outcome [17] was “inactive”, the AC50 [18] was 58.7 µM (active) and the outcome [5] was “inactive”. The outcome [15] was “inactive”, the outcome [11] was “inactive” and the outcome [6] was “inactive”. For the same compound, the outcome [8] was “inactive” and the outcome [9] was “inactive”.
With CC(C)(O)C(=O)c1ccc(OCCO)cc1 the outcome [1] was “inactive”, the outcome [2] was “inactive” and the outcome [3] was “inactive”. The outcome [5] was “inactive”, the outcome [10] was “inactive” and the outcome [16] was “inactive”. For the same compound, the outcome [11] was “inactive”, the outcome [6] was “inactive” and the outcome [12] was “inactive”. For the same compound, the outcome [7] was “inactive” and the outcome [9] was “inactive”.
For CCCCCCCCOC(=O)c1ccc(O)cc1, the outcome [1] was “inactive”, the outcome [2] was “inactive” and the outcome [3] was “inactive”. For the same compound, the AC50 [18] was 5.53 µM (active), the outcome [5] was “inactive” and the outcome [15] was “inactive”. The outcome [10] was “inactive”, the outcome [16] was “inactive” and the outcome [11] was “inactive”. The outcome [12] was “inactive”, the outcome [7] was “inactive” and the outcome [19] was “inactive”. For the same compound, the outcome [8] was “inactive” and the outcome [9] was “inactive”.
With C=C(C)C(=O)OCCC[Si](OC)(OC)OC the outcome [1] was “inactive”, the outcome [2] was “inactive” and the outcome [3] was “inactive”. The outcome [18] was “inactive”, the outcome [5] was “inactive” and the outcome [11] was “inactive”. The outcome [6] was “inactive”, the outcome [12] was “inactive” and the outcome [19] was “inactive”. For the same compound, the outcome [9] was “inactive”.
In the case of CCCC(O)C(CC)CO (stereo not drawn), the outcome [1] is reported as “inactive”, the outcome [2] is reported as “inactive” and the outcome [3] is reported as “inactive”. For the same compound, the outcome [5] was “inactive”, the outcome [11] was “inactive” and the outcome [12] was “inactive”. The outcome [7] was “inactive”, the outcome [19] was “inactive” and the outcome [8] was “inactive”. The outcome [9] was “inactive”.
For CC(CO)c1ccccc1 (stereo not drawn), the outcome [1] was “inactive”, the outcome [2] was “inactive” and the outcome [3] was “inactive”. For the same compound, the outcome [18] was “inactive”, the outcome [5] was “inactive” and the outcome [15] was “inactive”. The outcome [10] was “inactive”, the outcome [6] was “inactive” and the outcome [19] was “inactive”. The outcome [9] was “inactive”.
For CC(C)Cc1ccccc1, the outcome [1] was “inactive”, the outcome [2] was “inactive” and the outcome [3] was “inactive”. For the same compound, the outcome [5] was “inactive”, the outcome [12] was “inactive” and the outcome [7] was “inactive”. The outcome [19] was “inactive” and the outcome [9] was “inactive”.

Reference: PubChem BioAssay (EPA / NIEHS)
